Here are results for 16 compounds from ChEMBL document CHEMBL5308504, “Tm Shift (DSF) assay results for EUbOPEN Chemogenomics Library” (2023).

Several values for one entry are separate records, joined by “and”; a condition that tells them apart may be missing. Equal values may be shown once.

What all share (conditions): Compound concentration 20.0 uM, Protein concentration 2.0 uM, Result type QC Liability
For assay [1], the target named is Tyrosine-protein kinase ABL1 (Homo sapiens) (UniProt P00519).
For assay [2], the target named is Cyclin-dependent kinase 2 (Homo sapiens) (UniProt P24941).
Assay [3] addresses Casein kinase I isoform delta (Homo sapiens) (UniProt P48730).
The target of assay [4] is Glycogen synthase kinase-3 beta (Homo sapiens) (UniProt P49841).
The target in assay [5] is Mitogen-activated protein kinase 1 (Homo sapiens) (UniProt P28482).
Assay [6] addresses T1, Aurora kinase A (Homo sapiens) (UniProt O14965).
T1 sequence (whole entry): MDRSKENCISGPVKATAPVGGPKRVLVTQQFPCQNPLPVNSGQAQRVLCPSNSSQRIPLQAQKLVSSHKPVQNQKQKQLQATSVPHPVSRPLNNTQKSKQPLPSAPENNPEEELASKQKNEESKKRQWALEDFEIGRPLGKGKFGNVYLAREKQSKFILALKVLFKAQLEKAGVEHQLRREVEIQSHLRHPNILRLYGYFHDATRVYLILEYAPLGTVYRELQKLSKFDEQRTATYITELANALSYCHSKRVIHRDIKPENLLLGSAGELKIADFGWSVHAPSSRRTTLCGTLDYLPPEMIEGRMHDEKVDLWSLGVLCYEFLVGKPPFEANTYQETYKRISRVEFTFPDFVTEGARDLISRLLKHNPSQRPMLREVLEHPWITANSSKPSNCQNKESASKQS

Sequence of Glycogen synthase kinase-3 beta (Homo sapiens) (P49841 whole entry, looked up): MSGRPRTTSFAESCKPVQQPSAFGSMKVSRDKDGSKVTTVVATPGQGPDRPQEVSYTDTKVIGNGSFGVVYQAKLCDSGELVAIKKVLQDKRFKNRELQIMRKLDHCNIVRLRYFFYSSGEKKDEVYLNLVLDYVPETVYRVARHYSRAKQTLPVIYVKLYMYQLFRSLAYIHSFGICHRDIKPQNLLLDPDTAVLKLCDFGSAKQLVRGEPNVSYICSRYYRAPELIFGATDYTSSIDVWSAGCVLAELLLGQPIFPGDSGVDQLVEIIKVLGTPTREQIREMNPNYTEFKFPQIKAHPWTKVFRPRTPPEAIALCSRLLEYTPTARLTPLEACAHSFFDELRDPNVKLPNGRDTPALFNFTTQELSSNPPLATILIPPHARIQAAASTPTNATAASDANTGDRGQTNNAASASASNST
Sequence of Tyrosine-protein kinase ABL1 (Homo sapiens) (P00519 whole entry): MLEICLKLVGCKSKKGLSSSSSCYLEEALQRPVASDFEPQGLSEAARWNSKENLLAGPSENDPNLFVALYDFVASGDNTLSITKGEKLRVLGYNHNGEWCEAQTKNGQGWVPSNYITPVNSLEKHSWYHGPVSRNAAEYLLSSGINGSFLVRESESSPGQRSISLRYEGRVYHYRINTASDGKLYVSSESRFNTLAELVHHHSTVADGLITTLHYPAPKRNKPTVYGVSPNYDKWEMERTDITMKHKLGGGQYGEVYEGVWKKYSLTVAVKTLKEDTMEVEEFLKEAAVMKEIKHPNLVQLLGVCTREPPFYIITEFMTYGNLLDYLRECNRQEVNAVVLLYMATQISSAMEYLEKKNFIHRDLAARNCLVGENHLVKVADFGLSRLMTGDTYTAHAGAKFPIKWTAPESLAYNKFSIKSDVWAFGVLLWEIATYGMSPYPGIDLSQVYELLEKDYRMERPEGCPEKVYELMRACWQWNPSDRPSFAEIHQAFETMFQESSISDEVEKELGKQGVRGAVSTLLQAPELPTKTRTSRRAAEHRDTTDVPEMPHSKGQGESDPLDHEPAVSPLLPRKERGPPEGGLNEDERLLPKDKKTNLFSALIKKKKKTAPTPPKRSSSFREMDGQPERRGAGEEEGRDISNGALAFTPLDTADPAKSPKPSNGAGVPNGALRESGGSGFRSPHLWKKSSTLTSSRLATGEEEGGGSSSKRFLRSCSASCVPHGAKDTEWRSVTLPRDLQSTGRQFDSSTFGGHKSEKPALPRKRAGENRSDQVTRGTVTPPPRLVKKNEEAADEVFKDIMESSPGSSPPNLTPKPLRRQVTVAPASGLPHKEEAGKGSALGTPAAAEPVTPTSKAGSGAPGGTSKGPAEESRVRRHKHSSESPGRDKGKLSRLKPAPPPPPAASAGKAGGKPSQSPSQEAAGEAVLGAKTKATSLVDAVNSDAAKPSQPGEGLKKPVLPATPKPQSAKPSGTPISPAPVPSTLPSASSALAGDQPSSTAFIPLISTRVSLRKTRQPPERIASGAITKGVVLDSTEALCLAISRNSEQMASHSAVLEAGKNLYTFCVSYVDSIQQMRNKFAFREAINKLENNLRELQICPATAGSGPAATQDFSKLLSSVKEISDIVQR
Sequence of Mitogen-activated protein kinase 1 (Homo sapiens) (P28482 whole entry): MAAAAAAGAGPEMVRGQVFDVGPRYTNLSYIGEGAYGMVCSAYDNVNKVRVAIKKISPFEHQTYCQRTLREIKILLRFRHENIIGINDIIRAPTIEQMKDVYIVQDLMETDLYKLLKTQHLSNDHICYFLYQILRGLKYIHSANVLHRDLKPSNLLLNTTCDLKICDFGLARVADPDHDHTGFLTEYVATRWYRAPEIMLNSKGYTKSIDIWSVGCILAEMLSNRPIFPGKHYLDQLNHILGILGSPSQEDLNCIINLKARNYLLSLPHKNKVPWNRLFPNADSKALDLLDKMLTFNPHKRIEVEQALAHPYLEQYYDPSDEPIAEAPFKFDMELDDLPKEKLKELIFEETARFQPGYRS
Sequence of Casein kinase I isoform delta (Homo sapiens) (P48730 whole entry, looked up, canonical isoform): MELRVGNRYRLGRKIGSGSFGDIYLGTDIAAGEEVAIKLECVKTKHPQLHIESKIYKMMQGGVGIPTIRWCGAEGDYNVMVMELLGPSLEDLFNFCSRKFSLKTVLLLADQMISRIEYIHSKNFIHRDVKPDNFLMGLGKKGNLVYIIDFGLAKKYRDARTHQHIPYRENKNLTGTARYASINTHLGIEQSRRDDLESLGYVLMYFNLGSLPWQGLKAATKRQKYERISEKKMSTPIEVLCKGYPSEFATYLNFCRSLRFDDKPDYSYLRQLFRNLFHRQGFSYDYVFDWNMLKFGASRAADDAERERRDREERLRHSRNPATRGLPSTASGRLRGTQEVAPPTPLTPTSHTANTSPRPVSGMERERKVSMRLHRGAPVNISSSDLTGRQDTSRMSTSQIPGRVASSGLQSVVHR

Usually ΔTm stands for the shift of the melting midpoint relative to a reference. As to `Cn1cnc(Cn2ccc3ccc(CNCc4[nH]c5ccccc5c4[C@H]4NC(=O)c5ccc(O)cc54)cc32)c1`, the ΔTm in assay [1] was 0.28 °C; in assay [2] it was -0.58 °C; in assay [3], 0.32 °C; in assay [4], -0.76 °C; in assay [5], 0.91 °C; in assay [6] it was 0.59 °C.

As to `O=C(Nc1ccnc(NC(=O)C2CC2)c1)c1c(Cl)cccc1Cl`, the shift in melting temperature (ΔTm) came to 5.46 °C in assay [1]; 6.9 °C in assay [2]; 0.54 °C in assay [3]; 6.06 °C in assay [4]; 0.23 °C in assay [5]; 4.28 °C in assay [6].

As to `CCc1nc(-c2cccc(C)c2)c(-c2ccncc2)s1`, the shift in melting temperature (ΔTm) in assay [1] was 1.94 °C; in assay [2] it was -0.27 °C; in assay [3] it was 3.88 °C; in assay [4], 3.39 °C; in assay [5], 0.28 °C; in assay [6], -0.09 °C.

In the case of `O=S(=O)(Nc1ccc(C(O)(C(F)(F)F)C(F)(F)F)cc1)c1cccs1`, the thermal shift (ΔTm) was 0.41 °C in assay [1]; 0.73 °C in assay [2]; 0.38 °C in assay [3]; -0.54 °C in assay [4]; 1.04 °C in assay [5]; 0.57 °C in assay [6].

As for `CN1C(=O)[C@@H](NC(=O)c2cc(Cc3ccccc3)on2)COc2ccccc21`, the shift in melting temperature (ΔTm) in assay [1] is -2.16 °C; in assay [2], -0.24 °C; in assay [3] it was -4.18 °C; in assay [4], -4.43 °C; in assay [5] it was -1.79 °C; in assay [6] it was -1.24 °C.

As to `CN(C)C(=O)Cn1cc(-c2nc([C@@](C)(c3ccc(-c4cnc(N)nc4)cc3)C3CC3)no2)cn1`, the thermal shift (ΔTm) in assay [1] is 1.32 °C; in assay [2], 0.32 °C; in assay [3] it was 0.5 °C; in assay [4] it was -0.36 °C; in assay [5] it was 0.32 °C; in assay [6], 2.6 °C.

Regarding `O=C(N[C@H]1CCC[C@H](CO)C1)C1CCN(c2nc3cc(Cl)c(-c4ccc(Cl)cc4)cc3o2)CC1`, the shift in melting temperature (ΔTm) in assay [1] is 1.38 °C; in assay [2], -3.19 °C; in assay [3], -6.76 °C; in assay [4], 1.1 °C; in assay [5], -10.4 °C; in assay [6] it was -2.13 °C.

Consider `COc1cc(-c2cncc(-c3cnn(C4CCNCC4)c3)c2)cc(OC)c1OC`, for which the ΔTm in assay [1] was 4.87 °C; in assay [2], 0.28 °C; in assay [3], 0.76 °C; in assay [4], -0.71 °C; in assay [5] it was 0.5 °C; in assay [6], -0.25 °C.

Regarding `CCOc1ccc(S(=O)(=O)Nc2ccc(Cl)cc2C#Cc2cnc(C(=O)O)cc2OC)c2ncccc12`, the ΔTm in assay [1] is -0.94 °C; in assay [2], -1.65 °C; in assay [3] it was -1.46 °C; in assay [4], -1.14 °C; in assay [5] it was -0.06 °C; in assay [6] it was -2.25 °C.

As to `COc1cc(-c2cc3ncccc3c(O[C@@H](C)[C@H]3CNC(=O)C3)n2)cc(OC)c1OC`, the ΔTm was 0.48 °C in assay [1]; 0.19 °C in assay [2]; 1.43 °C in assay [3]; -0.57 °C in assay [4]; 0.06 °C in assay [5]; 2.08 °C in assay [6].

As to `CNc1[nH]c(Nc2ccc(C(=O)N3CCOCC3)cc2OC)nc2ncc(Cl)c1-2`, the shift in melting temperature (ΔTm) in assay [1] is 0.1 °C; in assay [2] it was -0.26 °C; in assay [3], 4.5 °C; in assay [4], -1.11 °C; in assay [5], 0.86 °C; in assay [6], 1 °C.

Consider `Cc1c(NC(=O)COc2ccc(Cl)cc2C(=O)c2cc(F)cc(C(F)(F)F)c2)ccc(C(=O)O)c1F`, for which the thermal shift (ΔTm) was -0.06 °C and 0.75 °C in assay [1]; 0.5 °C and 0.58 °C in assay [2]; 0.18 °C and 0.09 °C in assay [3]; 1.73 °C and 2.32 °C in assay [4]; 0.12 °C and 0.93 °C in assay [5]; -0.24 °C and -1.26 °C in assay [6].

Consider `CCCCCNC(=O)N1CCC(CN(Cc2ccc(Cl)cc2)Cc2ccc([N+](=O)[O-])s2)C1` (stereo unspecified), for which the shift in melting temperature (ΔTm) was 0.03 °C in assay [1]; 0.81 °C in assay [2]; 0.7 °C in assay [3]; -1.49 °C in assay [4]; 0.03 °C in assay [5]; -0.9 °C in assay [6].

With `CC[C@H](NC(=O)[C@H](C)NC)C(=O)N1C[C@@H](O)C[C@H]1Cc1c(-c2[nH]c3cc(F)ccc3c2C[C@@H]2C[C@H](O)CN2C(=O)[C@H](CC)NC(=O)[C@H](C)NC)[nH]c2cc(F)ccc12`, the thermal shift (ΔTm) is 0.09 °C in assay [1]; 0.28 °C in assay [2]; 1.26 °C in assay [3]; -0.88 °C in assay [4]; 0.38 °C in assay [5]; -1.51 °C in assay [6].

In the case of `C[S+](C)[O-]`, the shift in melting temperature (ΔTm) in assay [1] was 0 °C (2×) and 0.21 °C; in assay [2] it was 0 °C (2×) and 0.78 °C; in assay [3], 0 °C (2×) and 0.01 °C; in assay [4], 0 °C (2×) and -0.51 °C; in assay [5], 0 °C (2×) and 0.53 °C; in assay [6] it was 0 °C (2×) and 0.05 °C.

For `CCCN1C(=O)c2ccc(Cl)cc2Nc2ncccc21`, the ΔTm in assay [1] came out at 0.81 °C; in assay [2], 0.95 °C; in assay [3], 0.61 °C; in assay [4], 0.22 °C; in assay [5], 0.22 °C; in assay [6], 1.35 °C.
